Source: PubChem BioAssay
In the library only some 16% were active in any assay of this set; here they are far more common.
DT40 TDP1 no CPT: qHTS for Inhibitors of human tyrosyl-DNA phosphodiesterase 1 (TDP1): qHTS in cells in absence of CPT | 420,000 compounds, 15% hits | DT40 Tdp1-/- hTDP1 cells, no CPT, ATP luminescence, 48 h | Potency, µM (highest dose often 46.2 µM), most hits filed as inhibitors; further: nearly all actives have a fitted effect of over 55% in size
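Compound effects on proliferation are scored in DT40 Tdp1-/-;hTDP1 cells in the absence of CPT. ATP levels (CellTiter-Glo luminescence) are recorded after a ≥48 hr, 37 °C incubation.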
TDP1 cell CPT: qHTS for Inhibitors of human tyrosyl-DNA phosphodiesterase 1 (TDP1): qHTS in cells in presence of CPT; chicken DT40 Tdp1-/-;hTDP1 cells + 20 nM CPT, ATP luminescence, 48 h; Potency, µM (highest dose often 46.2 µM), usual class: inhibitors; 420,000 compounds, 12% hits; AID 686979, 2013; further: nearly all actives have a fitted effect of over 55% in size
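Chicken DT40 Tdp1-/- cells complemented with human TDP1, 400 cells/well, exposed to compounds plus 20 nM camptothecin for at least 48 h at 37 C; viability read as ATP content by CellTiter-Glo luminescence.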
miR-21 reporter: qHTS Assay for Modulators of miRNAs and/orActivators of miR-21; 340,000 tested, under 10 active; HeLa miR-21 FLuc reporter, luciferase, 48 h; AID 2288, 2010; Potency, µM (titrated, usually from 38.3 µM), actives largely listed as activators;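 further: miR-21 action dims this reporter so a rising signal means less miR-21 action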
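HeLa cells stably expressing CMV-driven firefly luciferase with a downstream miR-21 binding sequence, endogenously expressing miR-21, were treated with titrations (up to about 40uM final) for 48 hours at 37 degree Celsius. Luciferase luminescence was read after lysis.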
TDP1 inh: qHTS Assay for Inhibitors of Tyrosyl-DNA Phosphodiesterase (TDP1); Tyrosyl-DNA phosphodiesterase 1 (Homo sapiens), Q9NUW8; recombinant TDP1, AlphaScreen DNA substrate cleavage; Potency, µM (highest dose often 130 µM), most hits filed as inhibitors; 350,000 compounds, 0.28% hits; AID 485290, 2010; further: nearly all actives have a fitted effect of over 40% in size
Target sequence (Q9NUW8 whole entry, looked up): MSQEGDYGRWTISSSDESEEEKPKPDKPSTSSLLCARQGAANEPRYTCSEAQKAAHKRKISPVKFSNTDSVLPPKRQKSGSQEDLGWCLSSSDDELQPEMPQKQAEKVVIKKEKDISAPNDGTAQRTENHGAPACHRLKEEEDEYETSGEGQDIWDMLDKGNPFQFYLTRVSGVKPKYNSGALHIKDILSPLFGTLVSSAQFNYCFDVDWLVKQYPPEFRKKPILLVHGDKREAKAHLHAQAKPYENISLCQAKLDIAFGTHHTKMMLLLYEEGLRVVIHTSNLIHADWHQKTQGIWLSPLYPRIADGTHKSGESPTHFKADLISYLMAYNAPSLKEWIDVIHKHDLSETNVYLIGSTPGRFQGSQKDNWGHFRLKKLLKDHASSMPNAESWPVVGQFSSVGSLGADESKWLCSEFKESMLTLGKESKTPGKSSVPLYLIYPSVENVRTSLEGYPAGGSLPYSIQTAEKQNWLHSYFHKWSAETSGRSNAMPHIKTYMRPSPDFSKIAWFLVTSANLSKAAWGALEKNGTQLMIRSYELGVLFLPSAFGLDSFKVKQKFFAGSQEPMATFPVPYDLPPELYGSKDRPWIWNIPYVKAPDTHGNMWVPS
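Recombinant E. coli-expressed Tdp1 (1 nM) preincubated with compound 15 min at RT, then 5'-biotin/3'-phosphotyrosine-FITC DNA substrate (15 nM) added for 5 min. AlphaScreen beads (10 ug/ml) added, 10 min RT; tyrosine-FITC cleavage read as signal loss.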
uPA surface inh: qHTS for Inhibitors of Cell Surface uPA Generation; Potency, µM (titrated, usually from 38.3 µM), actives largely listed as inhibitors; cell surface uPA generation assay, qHTS; 330,000 compounds, 0.31% hits; active means well fitted inhibition curve with a large enough effect; inconclusive means small, poorly fitted or top-dose-only effect; inactive means no such curve, though single readings can be large or run the other way; tested in mouse RAW 264.7 cells; further: nearly all actives have a fitted effect of over 55% in size
Hits are given with their value; ! = not confirmed by another sample; [ ] = remark or other dose. Unless noted, the call rests on the fitted dose curve; in most records, active means well fitted curve in the direction sought with a large enough effect; inconclusive means small, poorly fitted or top-dose-only effect, or another doubt; inactive means no such curve, though single readings can be large; an effect the other way counts as inactive or inconclusive.

Screening CN(C)S(=O)(=O)c1cc(NC(=O)COC(=O)Cc2ccccc2)ccc1Cl returned DT40 TDP1 no CPT 18µM, TDP1 cell CPT inconclusive, miR-21 reporter inactive, TDP1 inh inactive and uPA surface inh inactive.
`CCOc1ccc(Nc2c(S(=O)(=O)c3ccc(C)cc3)cnc3ccc(F)cc23)cc1` gave DT40 TDP1 no CPT inconclusive, TDP1 cell CPT inconclusive, miR-21 reporter inactive and TDP1 inh inactive.
Screening Cc1c(C=C2C(=O)NC(=O)NC2=O)c(=O)n(-c2ccccc2)n1C returned DT40 TDP1 no CPT inactive, TDP1 cell CPT inactive, miR-21 reporter inactive, TDP1 inh inactive and uPA surface inh inactive.
CCN1CCN(C(=O)COc2ccc3oc4c(c3c2)CCCC4)CC1 was read as DT40 TDP1 no CPT 21µM, TDP1 cell CPT inconclusive, TDP1 inh inactive and uPA surface inh inactive.
O=C1Nc2ccc(Br)cc2C(c2ccccc2)=NC1O (stereo unspecified) was read as DT40 TDP1 no CPT inconclusive, TDP1 cell CPT inconclusive, miR-21 reporter inactive and uPA surface inh inactive.
Screening Cc1ccc(CN(Cc2ccccc2)C(=S)NCC(=O)N2CCC3(CC2)OCCO3)o1 returned DT40 TDP1 no CPT inconclusive, TDP1 cell CPT inconclusive, miR-21 reporter inactive, TDP1 inh inactive and uPA surface inh inactive.
`COc1ccccc1CCNC1CCC(C(C)(C)C)CC1` (stereo unspecified) gave DT40 TDP1 no CPT 21µM, TDP1 cell CPT inconclusive, miR-21 reporter inactive and TDP1 inh inactive.
C[C@@]12CCC(Cl)C[C@H]1CCC1C2CC[C@]2(C)C(=O)CCC12 (stereo partly specified) was read as DT40 TDP1 no CPT inactive, TDP1 cell CPT inactive and TDP1 inh inactive.
Screening Oc1cc2c(cc1CN1CCN(c3ccccc3F)CC1)OCO2 returned DT40 TDP1 no CPT inactive, TDP1 cell CPT inactive, miR-21 reporter inactive, TDP1 inh inactive[0.0935 µM] and uPA surface inh inactive.
For CC(=O)OC1CCC2(C)C(CC(=O)C3C2CCC2(C)C(OC(C)=O)CCC32)C1 (stereo unspecified) the results were DT40 TDP1 no CPT inconclusive, TDP1 cell CPT inconclusive and uPA surface inh inactive.
Screening COc1ccc(C(=O)NC(=S)N2C[C@H]3C[C@H](C2)c2cccc(=O)n2C3)cc1 returned DT40 TDP1 no CPT inactive, TDP1 cell CPT inactive, miR-21 reporter inactive and uPA surface inh inactive.
`CC1c2ccccc2-n2nncc2CN1C` (stereo unspecified) gave DT40 TDP1 no CPT inactive, TDP1 cell CPT inactive and uPA surface inh inactive.
Cc1c(CCN)ccc2c1[nH]c1ccccc12 was read as DT40 TDP1 no CPT 29µM, TDP1 cell CPT inconclusive, miR-21 reporter inactive and uPA surface inh inactive.
`CC[N@+]1(C)CCC[C@@H](OC(=O)C(O)(c2ccccc2)c2ccccc2)C1` gave TDP1 inh inactive.
Screening COc1ccc(C(CC(C)=O)c2c(O)c3ccccc3oc2=O)cc1OC (stereo unspecified) returned DT40 TDP1 no CPT inactive and TDP1 cell CPT inactive.
For COc1ccc(NC2Oc3cc4c(cc3C(c3cc(OC)c(OC)c(OC)c3)C2C)OCO4)cc1 (stereo unspecified) the results were DT40 TDP1 no CPT 4.1µM, TDP1 cell CPT 4.6µM and uPA surface inh inactive.
For CC1CCCC(=O)CCC/C=C/c2cc(O)cc(O)c2C(=O)O1 (stereo unspecified) the results were DT40 TDP1 no CPT inactive, TDP1 cell CPT inactive and TDP1 inh inactive.
For COc1ccc(CCNCc2ccccc2)cc1 the results were DT40 TDP1 no CPT inconclusive, TDP1 cell CPT inactive, miR-21 reporter inactive and uPA surface inh inactive.
`CC1N=C(c2ccccc2)c2cc(Br)ccc2NC1=O` (stereo unspecified) gave DT40 TDP1 no CPT 18µM, TDP1 cell CPT inconclusive, miR-21 reporter inactive and uPA surface inh inactive.
O=C1NC(=O)C(=Cc2c(Cl)cccc2Cl)C(=O)N1 was read as DT40 TDP1 no CPT 13µM, TDP1 cell CPT 12µM and uPA surface inh inactive.
Screening COc1cc(/C=C/[N+](=O)[O-])ccc1OC(=O)c1cccnc1 returned DT40 TDP1 no CPT 2.3µM, TDP1 cell CPT 3.3µM, miR-21 reporter inactive and uPA surface inh inactive.
`C[C@H]1CCC[C@@H](O)CCC/C=C/c2cc(O)cc(O)c2C(=O)O1` gave DT40 TDP1 no CPT 21µM, TDP1 cell CPT inconclusive, miR-21 reporter inactive, TDP1 inh inactive and uPA surface inh inconclusive.
O=C1CC2OCC=C3CN4CCC56c7ccccc7N1C5C2C3CC46 (stereo unspecified) was read as TDP1 inh inactive.
`COc1ccc(CCNCc2c(OC)ccc3ccccc23)cc1` gave DT40 TDP1 no CPT 13µM, TDP1 cell CPT 13µM, miR-21 reporter inactive and uPA surface inh inactive.
C[C@H]1CCC[C@H](O)CCCCCc2cc(O)cc(O)c2C(=O)O1 was read as DT40 TDP1 no CPT 18µM, TDP1 cell CPT 15µM, miR-21 reporter inactive, TDP1 inh inactive and uPA surface inh inconclusive.
Screening CC(=O)C1CC[C@H]2C3CC[C@@H]4CC(O)CC[C@@]4(C)C3CC[C@]12C (stereo partly specified) returned DT40 TDP1 no CPT inactive, TDP1 cell CPT inactive and TDP1 inh inactive.
For COc1ccc2c(c1OC)C(=O)O[C@H]2[C@H]1c2cc3c(cc2CCN1C)OCO3 the results were TDP1 inh inactive[21 µM].
Screening CCOc1ccc(Nc2c(S(=O)(=O)c3ccc(C)cc3)cnc3ccccc23)cc1 returned DT40 TDP1 no CPT inconclusive, TDP1 cell CPT 16µM, miR-21 reporter inactive and TDP1 inh inactive.
For C=C(C)[C@H]1CN[C@H](C(=O)O)[C@H]1CC(=O)O the results were DT40 TDP1 no CPT 21µM!, TDP1 cell CPT inconclusive, TDP1 inh inactive and uPA surface inh inactive.
For CCOc1ccccc1CN(CCc1ccc2c(c1)OCO2)Cc1ccc(CC)cc1 the results were DT40 TDP1 no CPT inconclusive, TDP1 cell CPT inconclusive and miR-21 reporter inactive.
CCN1C[C@@]2(COC(=O)c3ccccc3N3C(=O)CC(C)C3=O)CC[C@H](OC)[C@]34C5C[C@@H]6[C@@H](OC)C[C@@](O)(C5[C@H]6OC)[C@@](O)(C13)[C@@H](OC)C24 (stereo partly specified) was read as DT40 TDP1 no CPT inactive, TDP1 cell CPT inactive and TDP1 inh inactive.
`COc1cc(/C=N/n2cnnc2)ccc1OC(=O)N(C)C` gave DT40 TDP1 no CPT inactive, TDP1 cell CPT inactive, miR-21 reporter inactive, TDP1 inh inactive and uPA surface inh inactive.
For Nc1nc(N)c2nc(CNc3ccc(C(=O)N[C@@H](CCC(=O)O)C(=O)O)cc3)cnc2n1 the results were DT40 TDP1 no CPT 16µM and TDP1 cell CPT inconclusive.
